Source: PubChem BioAssay AID1159580 (chemical genetic matrix, 2015)
Hit rate of the full screen: of about 5,500 compounds, about 2,000 (36%) were called active. Another 18% or so got no clear call; they are omitted. The list shows a part of the results. Values without a mark were called inactive. Rule as the data show it: active = normalized growth mostly below about 0.91 (no sharp cut-off); inconclusive = no clear call, values can overlap the other calls; inactive = mostly above about 0.92.

Assay: chemical genetic growth profiling, strain panel (AID 1159580);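 also: tested at 20 µM; growth read once vehicle control cultures reached saturation at 30 °C; 1 = growth at the plate median or of vehicle wells; lower values mean less growth of the strain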
Conditions: S. cerevisiae deletion strains, growth OD

Q: For COc1c2ccccc2nc2occc12, which normalized growth (locus YJR066W, strain TOR1, hits give low values) is on record?
A: 0.894

Q: What about the normalized growth (locus YKL009W, strain mrt4, hits give low values) of the same compound?
A: 0.881

Q: And the normalized growth (locus YKL068W, hits give low values)?
A: 1.02

Q: What about the normalized growth (locus YKL085W, strain MDH1 (second series), hits give low values) of the same compound?
A: 0.984

Q: And the normalized growth (locus YKL085W, strain MDH1, hits give low values)?
A: 0.984

Q: And the normalized growth (locus YKL160W, strain elf1, hits give low values)?
A: 0.917

Q: And the normalized growth (locus YKR001C, strain vps1, hits give low values)?
A: 0.766 (active)

Q: And the normalized growth (locus YKR026C, strain gcn3, hits give low values)?
A: 0.982

Q: What about the normalized growth (locus YKR091W, strain srl3, hits give low values) of the same compound?
A: 0.969

Q: And the normalized growth (locus YLL001W, strain dnm1, hits give low values)?
A: 0.872 (active)

Q: What about the normalized growth (locus YLL026W, hits give low values) of the same compound?
A: 0.974

Q: What about the normalized growth (locus YLL041C, strain sdh2, hits give low values) of the same compound?
A: 0.963

Q: What about the normalized growth (locus YLR027C, strain aat2, hits give low values) of the same compound?
A: 0.946

Q: And the normalized growth (locus YLR039C, strain RIC1, hits give low values)?
A: 0.925

Q: And the normalized growth (locus YLR058C, strain SHM2, hits give low values)?
A: 0.957

Q: What about the normalized growth (locus YLR102C, strain apc9, hits give low values) of the same compound?
A: 1

Q: And the normalized growth (locus YLR113W, strain HOG1, hits give low values)?
A: 0.872

Q: And the normalized growth (locus YLR221C, strain rsa3, hits give low values)?
A: 0.927

Q: What about the normalized growth (locus YLR258W, strain gsy2, hits give low values) of the same compound?
A: 0.938

Q: What about the normalized growth (locus YLR262C, strain YPT6 (second series), hits give low values) of the same compound?
A: 0.884

Q: What about the normalized growth (locus YLR262C, strain YPT6, hits give low values) of the same compound?
A: 1.04

Q: What about the normalized growth (locus YLR268W, strain sec22, hits give low values) of the same compound?
A: 0.896

Q: And the normalized growth (locus YLR320W, strain mms22, hits give low values)?
A: 0.871 (active)

Q: What about the normalized growth (locus YLR330W, strain CHS5, hits give low values) of the same compound?
A: 0.917 (active)

Q: And the normalized growth (locus YLR342W, strain FKS1, hits give low values)?
A: 0.974

Q: And the normalized growth (locus YLR357W, strain rsc2, hits give low values)?
A: 1.04

Q: And the normalized growth (locus YLR370C, strain arc18, hits give low values)?
A: 0.967

Q: And the normalized growth (locus YLR371W, strain rom2, hits give low values)?
A: 0.81 (active)

Q: What about the normalized growth (locus YLR384C, strain iki3, hits give low values) of the same compound?
A: 0.981

Q: And the normalized growth (locus YLR418C, strain cdc73, hits give low values)?
A: 0.744 (active)

Q: And the normalized growth (locus YML016C, strain PPZ1, hits give low values)?
A: 0.975

Q: And the normalized growth (locus YML032C, strain rad52, hits give low values)?
A: 0.786 (active)

Q: What about the normalized growth (locus YML120C, strain ndi1, hits give low values) of the same compound?
A: 0.915

Q: What about the normalized growth (locus YML124C, strain tub3, hits give low values) of the same compound?
A: 0.978

Q: What about the normalized growth (locus YMR058W, strain fet3, hits give low values) of the same compound?
A: 0.894 (active)

Q: What about the normalized growth (locus YMR078C, strain ctf18, hits give low values) of the same compound?
A: 0.974

Q: What about the normalized growth (locus YMR125W, strain sto1, hits give low values) of the same compound?
A: 0.983

Q: What about the normalized growth (locus YMR129W, hits give low values) of the same compound?
A: 0.975

Q: What about the normalized growth (locus YMR205C, strain PFK2, hits give low values) of the same compound?
A: 0.938

Q: What about the normalized growth (locus YMR223W, strain ubp8, hits give low values) of the same compound?
A: 0.912

Q: What about the normalized growth (locus YMR231W, strain pep5, hits give low values) of the same compound?
A: 0.994

Q: What about the normalized growth (locus YMR263W, strain SAP30, hits give low values) of the same compound?
A: 0.952

Q: What about the normalized growth (locus YMR307W, strain GAS1, hits give low values) of the same compound?
A: 1.15

Q: And the normalized growth (locus YNL067W, strain RPL9B, hits give low values)?
A: 0.951

Q: And the normalized growth (locus YNL071W, strain lat1, hits give low values)?
A: 0.914 (active)

Q: And the normalized growth (locus YNL128W, strain TEP1, hits give low values)?
A: 0.952

Q: What about the normalized growth (locus YNL153C, strain GIM3, hits give low values) of the same compound?
A: 0.889

Q: And the normalized growth (locus YNL183C, strain NPR1, hits give low values)?
A: 0.865

Q: And the normalized growth (locus YNL209W, strain ssb2, hits give low values)?
A: 0.952

Q: And the normalized growth (locus YNL233W, strain BNI4, hits give low values)?
A: 0.888

Q: And the normalized growth (locus YNL248C, strain rpa49, hits give low values)?
A: 0.75 (active)

Q: And the normalized growth (locus YNL250W, strain rad50, hits give low values)?
A: 0.963

Q: What about the normalized growth (locus YNL271C, strain bni1, hits give low values) of the same compound?
A: 0.985

Q: And the normalized growth (locus YNL298W, strain CLA4, hits give low values)?
A: 0.909

Q: What about the normalized growth (locus YNL307C, strain MCK1, hits give low values) of the same compound?
A: 0.908

Q: And the normalized growth (locus YNL322C, strain KRE1 (second series), hits give low values)?
A: 0.982

Q: What about the normalized growth (locus YNR049C, strain mso1, hits give low values) of the same compound?
A: 0.983

Q: What about the normalized growth (locus YNR052C, strain pop2, hits give low values) of the same compound?
A: 0.955

Q: What about the normalized growth (locus YOL012C, strain htz1) of the same compound?
A: 1.22

Q: And the normalized growth (locus YOL147C, strain pex11, hits give low values)?
A: 0.924 (active)

Q: What about the normalized growth (locus YOR001W, strain rrp6, hits give low values) of the same compound?
A: 0.89 (active)

Q: What about the normalized growth (locus YOR061W, strain CKA2, hits give low values) of the same compound?
A: 0.962

Q: And the normalized growth (locus YOR069W, strain VPS5, hits give low values)?
A: 0.985

Q: What about the normalized growth (locus YOR070C, strain gyp1, hits give low values) of the same compound?
A: 0.965

Q: And the normalized growth (locus YOR080W, strain dia2, hits give low values)?
A: 0.962

Q: What about the normalized growth (locus YOR083W, strain WHI5, hits give low values) of the same compound?
A: 0.852 (active)

Q: And the normalized growth (locus YOR106W, strain vam3, hits give low values)?
A: 0.824 (active)

Q: What about the normalized growth (locus YOR136W, strain idh2, hits give low values) of the same compound?
A: 0.978

Q: What about the normalized growth (locus YOR144C, strain elg1, hits give low values) of the same compound?
A: 0.97

Q: What about the normalized growth (locus YOR184W, strain ser1, hits give low values) of the same compound?
A: 0.855 (active)

Q: What about the normalized growth (locus YOR231W, strain MKK1, hits give low values) of the same compound?
A: 0.861

Q: What about the normalized growth (locus YOR265W, strain rbl2, hits give low values) of the same compound?
A: 0.98

Q: And the normalized growth (locus YOR270C, strain vph1, hits give low values)?
A: 0.73 (active)

Q: And the normalized growth (locus YOR290C, strain snf2, hits give low values)?
A: 0.858 (active)

Q: And the normalized growth (locus YOR316C, strain cot1, hits give low values)?
A: 1.02

Q: What about the normalized growth (locus YPL051W, strain arl3, hits give low values) of the same compound?
A: 0.892 (active)

Q: What about the normalized growth (locus YPL078C, strain atp4, hits give low values) of the same compound?
A: 0.842 (active)

Q: What about the normalized growth (locus YPL106C, strain sse1, hits give low values) of the same compound?
A: 0.826 (active)

Q: What about the normalized growth (locus YPL240C, strain hsp82, hits give low values) of the same compound?
A: 0.973

Q: What about the normalized growth (locus YPL256C, strain CLN2, hits give low values) of the same compound?
A: 0.981

Q: What about the normalized growth (locus YPR119W, strain clb2, hits give low values) of the same compound?
A: 1

Q: What about the normalized growth (locus YPR141C, strain kar3, hits give low values) of the same compound?
A: 1.04

Q: And the normalized growth (locus YPR163C, strain tif3, hits give low values)?
A: 0.925

Q: What about the normalized growth (locus YPR167C, strain met16, hits give low values) of the same compound?
A: 0.953

Q: And the normalized growth (strain wtn01, hits give low values)?
A: 0.894 (active)
